In ChEMBL document CHEMBL3988442, “University of Dundee, Small-Polar-MMV Screening Library” (2021):

Each compound was assayed against AMP-activated protein kinase, AMPK (Homo sapiens) (UniProt P54646+O43741+P54619+Q9UGJ0+Q9Y478+Q13131+Q9UGI9) (assay: AMP-dependent Kinase enzyme assay. An in vitro enzyme assay that detects ADP turnover that is directly proportional to AMPK activity. This uses naive AMPK that is activated during the assay with MK-8722). Details: 30 µM.
Format: functional
Parameters: scale not given: direction of the effect not stated beside the values
For `CCN(C)C(=O)c1cccc(S(=O)(=O)NCCc2nc(C)cc(=O)[nH]2)c1`, the Percent Effect was -5.87%. With `CCn1cnnc1CCNC(=O)CCNC(=O)c1ccccc1F` the Percent Effect was -0.474%. For `CN(C)C(=O)c1ccc2c(c1)nc(N1CC[C@H](O)C1)n2C`, the Percent Effect was 1.76%. Work on `Cc1cc(=O)c2cc(F)ccc2n1CC(=O)O` yielded a Percent Effect of 7.06%. With `CN1CC2(CCCN(C(=O)Cc3cccc(O)c3)C2)OC1=O` (stereo not given) the Percent Effect was 8.24%. `Cn1cc(NC(=O)N2CCCC2c2cccnc2)ccc1=O` (stereo not given) was tested, and the Percent Effect was 42.2%. With `CCn1nc(C)c(C(=O)N2C[C@@H](CN(C)C)[C@@H](CO)C2)c1C` the Percent Effect was -14.6%. `CS(=O)(=O)N1CCC(CNc2c(Cl)cccc2C#N)CC1` showed a Percent Effect of 7.5%. Work on `Cc1ccc(Cl)c(C)c1NC(=O)N1CCCN(Cc2ccccn2)CC1` yielded a Percent Effect of 2.6%. Work on `Cc1ncsc1C(=O)OCCN1CCCCCC1=O` yielded a Percent Effect of 5.73%. `CCN1CC2(CCC1=O)CCN(Cc1cccc(OC(F)F)c1)CC2` showed a Percent Effect of -0.304%. With `CN(C)c1nc2c(c(=O)[nH]1)CCN(C(=O)C1CCCO1)C2` (stereo not given) the Percent Effect was 2.77%. With `O=C(c1cccc2ccnn12)N1CCCC1Cn1cccn1` (stereo not given) the Percent Effect was -1.71%. `NC(=O)NC1CCN(Cc2ccccc2OCC(F)(F)F)CC1` showed a Percent Effect of -5.97%. In the case of `O=C(CCOc1ccc(Cl)cc1)NCCCn1cccn1`, the Percent Effect is reported as -3.71%. With `COc1cccc(CNC(=O)C(C)N2CC(n3nc(C)cc3C)C2)c1` (stereo not given) the Percent Effect was 0.116%. `Cn1cc(CCCN2CCCC(c3cc(C(F)(F)F)[nH]n3)C2)cn1` (stereo not given) gave a Percent Effect of -0.434%. `COCc1nc(CN2CCN(c3ccc(OC)cc3)C(=O)C2C)no1` (stereo not given) gave a Percent Effect of 6.42%. In the case of `O=c1c(CN2CCCCC2)coc2ccc(Cl)cc12`, the Percent Effect is reported as -4.07%. For `c1cncc(OC2CCN(CCn3cc4ccccc4n3)CC2)c1`, the Percent Effect was 13.1%. `CCS(=O)(=O)NCC(=O)N(C1CC1)C1Cc2ccccc2C1` was tested, and the Percent Effect was -4.92%. Work on `CCSc1cc(C(=O)N(Cc2cnn(C)c2)C(C)C)ccn1` yielded a Percent Effect of 1.44%. Work on `CCc1nnc(NC(=O)NCCN(C)C(=O)OC(C)(C)C)s1` yielded a Percent Effect of -3.38%. Compound `Cc1cc(-c2ccnn2C)nc(C2CCN(S(C)(=O)=O)CC2)n1` has a Percent Effect of 9.22%. In the case of `COCCCN1CC2(CCN(C(=O)c3ncc(F)cc3F)CC2)CC1=O`, the Percent Effect is reported as -0.49%. In the case of `CC(=O)c1cnc(NCCCN2CCOCC2)nc1C`, the Percent Effect is reported as -7.41%. Work on `CCCNc1ncc(CN2CCOC(Cc3cccc(F)c3)C2)cn1` (stereo not given) yielded a Percent Effect of 6.84%. `CCN(CC)S(=O)(=O)c1cc(Br)ccc1OC` gave a Percent Effect of -4.57%. `CN1CSC[C@H]1C(=O)N1CCC(CCc2ccccc2)CC1` was tested, and the Percent Effect was -1.47%. `c1csc(N2CCCN(c3ncnc4sccc34)CC2)n1` was tested, and the Percent Effect was 21.9%. For `O=C1CN(C(=O)c2cc3c(F)cc(Br)cc3[nH]2)CCN1`, the Percent Effect was 8.46%. `N#CC1COCCN1C(=O)c1cccc2cc[nH]c12` (stereo not given) was tested, and the Percent Effect was 5.13%. Compound `CCn1cc(NC(=O)NCCN2CCCc3ccccc32)cn1` has a Percent Effect of 7.2%. `Cc1cc(C)c(CNc2cnn(CC(O)CN(C)C)c2)c(C)c1` (stereo not given) gave a Percent Effect of -45.6%. `Cc1ccc(-c2cc(CNC(=O)NC3CCCCNC3=O)on2)cc1` (stereo not given) showed a Percent Effect of -0.304%. `CC(C)c1cc(NCc2csc(C(C)C)n2)nc(N)n1` gave a Percent Effect of -7.72%. `CO[C@@H]1c2ccccc2C2(CCN(C(=O)CNC(=O)C(C)C)CC2)[C@H]1O` showed a Percent Effect of 13.3%. `COc1nccc(N2CC[C@H](CO)[C@@H](O)C2)c1C#N` gave a Percent Effect of -6.05%. Compound `COCCC(=O)N1CCCC(CCC(=O)Nc2ccc(Cl)cc2)C1` (stereo not given) has a Percent Effect of 5.38%. In the case of `COc1cccc(-n2cc(CN(C)Cc3ccnc(C(C)C)n3)cn2)c1`, the Percent Effect is reported as -12.4%.
